# In PubChem BioAssay (NCI):
# The panel holds about 83,000 compounds, 20% with a hit somewhere; the sample as a whole holds those more often.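 The test compound was applied at a single concentration to cells in 96-well plates for 48 hours, and percent growth was recorded.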 Values without a mark were called inactive. The source made the active and inactive calls. How the source made its calls: active means growth percent below 10; inactive means the rest.
# What was measured:
# Assay in all cases: NCI-60 one-dose screen, 48 h (100 = growth as untreated, 0 = no growth, -100 = all killed)
# Settings in all cases: 10 µM unless noted
# [1] = tested on: SR leukemia
# [2] = tested on: RPMI-8226 leukemia
# [3] = tested on: OVCAR-8 ovarian
# [4] = tested on: OVCAR-5 ovarian
# [5] = tested on: OVCAR-4 ovarian
# [6] = tested on: SK-OV-3 ovarian
# [7] = tested on: IGROV1 ovarian
# [8] = tested on: OVCAR-3 ovarian
# [9] = tested on: NCI/ADR-RES ovarian
SMILES,growth [1],growth [2],growth [3],growth [4] [%],growth [5] [%],growth [6] [%],growth [7],growth [8] [%],growth [9] [%]
CN(C)c1ncc(-c2ccc(C(F)(F)F)cc2)c(NC2CCCCCC2)n1,77.5%,1.63% (active),49.8%,87.3,45.4,83.1,78.6%,26.5,82.1
CC(C)[C@H](CO)Nc1nc(Nc2ccc(C(=O)NCCNS(=O)(=O)c3cccc4c(N(C)C)cccc34)c(Cl)c2)c2ncn(C(C)C)c2n1,-10.7% (active),-41.9% (active),9.87% (active),49.4,41.8,72.8,-13.7% (active),20.2,94.5
O=C(O)c1cccc([N+](=O)[O-])c1/C=C/c1ccccc1,85.2%,105%,115%,108,83.2,94.6,94.8%,103,103
O=C1NC(Cc2c[nH]c3ccccc23)C(=O)N1Cc1ccc(Cl)cc1 (stereo unspecified),90.1%,73.1%,97.9%,108,96.9,101,85.2%,106,106
Nc1c(C(=O)c2ccc(F)cc2)sc2nc3c(cc12)CCCC3,46.3%,77.6%,78.5%,97,83.9,73.1,77.1%,87.6,44.8
COc1cccc(C2CC(=O)Nc3c2c(C)nn3-c2nc3ccccc3[nH]2)c1OC (stereo unspecified),33.2%,70.4%,55%,114,74.4,79.9,3.88% (active),74,73.2
O=S(=O)(O)CCl,84.9%,98.7%,100%,98.3,105,107,106%,106,103
CCn1cc(C(=O)O)c(=O)c2cc(F)c(N3CCN(S(=O)(=O)c4c(C)cc(C)cc4C)CC3)cc21,64.7%,64.1%,81.5%,88.6,91.4,101,79.4%,89.2,84.8
O=S(=O)(NCCCNc1cc(-c2cn(-c3ccccc3)nc2-c2cccc(O)c2)ccn1)c1ccc(C(F)(F)F)cc1,8.04% (active),15.4%,53%,57.8,45.1,54.8,58.9%,49.6,35
